Source: PubChem BioAssay (NCI)
About 83,000 compounds went through this panel and 20% of them were active in at least one assay; those are over-represented in the sample as a whole.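 Assay: single dose, 48 h. Readout: percent growth (0 = no net growth; negative = cell death). Active: <10.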 Active and inactive are the calls of the source.

These compounds were tested on HL-60(TB) leukemia (assay: NCI-60 one-dose screen, 48 h (100 = growth as untreated, 0 = no growth, -100 = all killed)). Settings: 10 µM unless noted.
With `CO/N=C1\CCc2c(sc(NC(=O)c3cccc(C(F)(F)F)c3)c2C(N)=O)C1` the growth was 70.3% (inactive).
`Cc1ccc(NC(=O)Nc2nc3ccc([N+](=O)[O-])cc3s2)cc1` was tested, and the growth was -17.2% (active).
In the case of `O=C1CSC(c2cn(-c3ccccc3)nc2-c2ccc(Cl)cc2)N1c1ccccc1` (stereo not given), the growth is reported as 117% (inactive).
In the case of `Nc1nc(-c2cccc([N+](=O)[O-])c2)c(N=Nc2ccccc2[N+](=O)[O-])s1`, the growth is reported as 96.5% (inactive).
`O=C(CNc1nc(-c2cccc([N+](=O)[O-])c2)cs1)Nc1cccc([N+](=O)[O-])c1` was tested, and the growth was -9.99% (active).
In the case of `OC1CCc2c(-c3ccc4ncnc(N5CCc6cc(F)c(Cl)cc65)c4c3)cncc21` (stereo not given), the growth is reported as 34.3% (inactive).
In the case of `O=C(Nc1cc(C(F)(F)F)cc(C(F)(F)F)c1)Nc1ccc2oc(=O)ccc2c1`, the growth is reported as -24.3% (active).
In the case of `CCCCc1nc(/C=N/Nc2nc(Nc3ccccc3)nc(Nc3ccc(S(N)(=O)=O)cc3)n2)c(Cl)[nH]1`, the growth is reported as 118% (inactive).
With `O=C(CCCCCCNC(=O)C(O)(O)C(F)(F)F)Nc1ccc(Cl)cc1` the growth was 9.84% (active).
With `Cc1nc(-c2cc3ccccc3oc2=O)ccc1C(=O)/C=C/c1ccc(N2CCOCC2)cc1` the growth was 38.7% (inactive).
In the case of `CCO/C=N/C1=C(C#N)C(c2ccc(Cl)cc2)c2sc3c(C)cccc3c2O1` (stereo not given), the growth is reported as -12.7% (active).
With `Fc1ccc(-c2cc3nc(C(Cl)Cl)nc(-c4ccc(Cl)cc4)n3n2)cc1` the growth was -4.23% (active).
For `O=C(O)CCCCCN1C(=O)/C(=C/c2ccc(O)c(O)c2)SC1=S`, the growth was 101% (inactive).
With `O=C(Nc1cccc(-c2nc(-c3ccc(NC(=O)c4cccs4)cc3Cl)no2)c1)Nc1ccc(NC(=O)C2CC2)c(C(F)(F)F)c1` the growth was 6.9% (active).
In the case of `C=C(C)[C@@H]1CC[C@]2(C(=O)NC3CCCCC3)CC[C@]3(C)[C@H](CC[C@@H]4[C@@]5(C)CC[C@H](N)C(C)(C)[C@@H]5CC[C@]43C)[C@@H]12`, the growth is reported as 74.5% (inactive).
`COC(=O)c1cccc(NC2=C(Cl)C(=O)C(C)=C(C)C2=O)c1` was tested, and the growth was 60.4% (inactive).
`O=C(/C=C/Nc1ccc(S(=O)(=O)Nc2ncccn2)cc1)c1ccc(N=Cc2c(O)[nH]c3ccccc23)cc1` was tested, and the growth was 99.6% (inactive).
With `CCOC(=O)Nc1cccc(-n2cnc3cc(-c4ccc(O)cc4)ccc32)c1` the growth was 2.92% (active).
For `CC/C(=C/c1c(O)cccc1OC)c1ccc2c(OC)cccc2[o+]1`, the growth was 106% (inactive).
`CCn1c(SCC(=O)Nc2cccc(C(=O)/C=C/c3cc(OC)c(OC)c(OC)c3)c2)nc2ccccc2c1=O` was tested, and the growth was 48% (inactive).
For `COC(=O)C(Cc1ccccc1)Nc1nc(NC(Cc2ccccc2)C(=O)OC)nc(N2CCOCC2)n1` (stereo not given), the growth was 103% (inactive).
In the case of `CCOC(=O)c1cccnc1Nc1ccc(NC(=O)Nc2ccc(Cl)c(C(F)(F)F)c2)cc1`, the growth is reported as 29.4% (inactive).
With `N#Cc1nc(-c2ccccc2)oc1N1CC[C@@H](CO)C1` the growth was 90.6% (inactive).
`CCc1ccc(NC(=O)N[C@@H](Cc2cccc(F)c2)C(=O)N[C@@H]2C(=O)N3CCC[C@H]3C(=O)N3CCCC[C@H]3C(=O)N[C@@H](CO)C(=O)N3C[C@H](C)C[C@H]3C(=O)O[C@H]2C)c(F)c1` was tested, and the growth was 13.3% (inactive).
For `COc1ccc(-c2nnc(SCc3ccc(O)c4ncccc34)o2)cc1`, the growth was 18.3% (inactive).
`CCOc1ccc([C@H]2C(C(=O)c3ccc(Cl)cc3)C3(N[C@@H]2c2ccccc2)C(=O)Nc2ccc(Br)cc23)cc1` (stereo not given in full) was tested, and the growth was 15.2% (inactive).
With `Cc1ccc(-c2csc(N/N=C/c3cccs3)n2)cc1` the growth was 84.2% (inactive).
In the case of `Cc1[nH]c(C(=O)Nc2ccccc2OCc2cccc(C(=O)NC3CCNC3)c2)c(Cl)c1Cl` (stereo not given), the growth is reported as 71.4% (inactive).
For `Oc1ccc(CSc2nnc(-c3ccncc3)n2-c2ccccc2)c2cccnc12`, the growth was 10.9% (inactive).
For `O=C(Cn1c(-c2ccccc2)nc2cc(Cl)c(Cl)cc21)N=Nc1c(O)[nH]c2ccc(Cl)cc12`, the growth was 92.1% (inactive).
With `O=C(CSc1nc2ccccc2c(=O)n1-c1ccc(S(=O)(=O)Nc2ccc(Cl)nn2)cc1)Nc1ccc(S(=O)(=O)Nc2ccc(Cl)nn2)cc1` the growth was 96.4% (inactive).
With `Cc1ccc(-c2nnc(SCc3ccc(O)c4ncccc34)o2)cc1` the growth was 4.59% (active).
For `N=c1c2cc(-c3ccccc3)oc2ncn1/N=C/c1ccccc1`, the growth was 58.8% (inactive).
In the case of `CCn1c(SCC(=O)Nc2cccc(C(=O)/C=C/c3ccc(C)cc3)c2)nc2ccccc2c1=O`, the growth is reported as 92% (inactive).
In the case of `NC(N)=Nc1ccc(Oc2cccc(NC(N)=Nc3ccc(Br)cc3)c2)cn1`, the growth is reported as 64.8% (inactive).
In the case of `CC(=C(c1ccc(OCCCN(C)C)cc1)c1ccc(OCCCN(C)C)cc1)c1ccc(Cl)cc1`, the growth is reported as 75.5% (inactive).
In the case of `O=C(CCl)Nc1ccc(NC(=O)c2cc(Cl)ccc2O)c(Cl)c1`, the growth is reported as 49.3% (inactive).
With `Clc1ccc2oc3c(NCCCn4ccnc4)c4ccccc4nc3c2c1` the growth was 29% (inactive).
For `COc1ccccc1N1CCN(C2=CC(=O)C(C)=C(C)C2=O)CC1`, the growth was 113% (inactive).
`CN1CCN(CCCCCC(=O)Nc2nc(-c3cccc(NS(=O)(=O)c4cccc5c(N(C)C)cccc45)c3)cs2)CC1` was tested, and the growth was 75.1% (inactive).
